# Measured values reported in the supplement of paper PMC12282887.
# ± gives the standard deviation of the averaged measurements.
# Assays:
# Assay in all cases: promoter activity interaction Z-score (Lux/OD deviation from empty-vector control); higher = stronger promoter induction by the compound
# [1] = test system: E. coli BW25113 acrABp lux reporter
# Procedure, shortened: (§1)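 E. coli BW25113, as wild type or one of three single-gene deletion strains, carried low-copy luxCDABE promoter reporters and grew in 40 µl LB Lennox in 384-well plates at 37°C, with OD600 and luminescence read every 30 min for 12 h. Each compound was run at four 1:2 dilutions in biological duplicates, integration spanned 0–8 h for wild type and 1–9 h for deletion strains, and wells under 10% of the median growth value were dropped. The score is the Z-transformed residual of growth-normalised luminescence fitted against a control.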
# [2] = test system: E. coli BW25113 micFp lux reporter
# Procedure, shortened: as §1
# [3] = test system: E. coli BW25113 ompFp lux reporter
# Procedure, shortened: as §1
# [4] = test system: E. coli BW25113 robp lux reporter
# Procedure, shortened: as §1
# [5] = 0.0012 µg/ml, genetic background: wild type
# [6] = 0.0012 µg/ml, genetic background: ΔmarA
# [7] = 0.0012 µg/ml, genetic background: Δrob
# [8] = 0.0012 µg/ml, genetic background: ΔsoxS
# [9] = 0.0024 µg/ml, genetic background: wild type
# [10] = 0.0024 µg/ml, genetic background: ΔmarA
# [11] = 0.0024 µg/ml, genetic background: Δrob
# [12] = 0.0024 µg/ml, genetic background: ΔsoxS
# [13] = 0.0048 µg/ml, genetic background: wild type
# [14] = 0.0048 µg/ml, genetic background: ΔmarA
# [15] = 0.0048 µg/ml, genetic background: Δrob
# [16] = 0.0048 µg/ml, genetic background: ΔsoxS
# [17] = 0.01 µg/ml, genetic background: wild type
# [18] = 0.01 µg/ml, genetic background: ΔmarA
# [19] = 0.01 µg/ml, genetic background: Δrob
# [20] = 0.01 µg/ml, genetic background: ΔsoxS
compound,measurement,setting,value
CO/N=C(\C(=O)N[C@@H]1C(=O)N2C(C(=O)O)=C(COC(C)=O)CS[C@H]12)c1csc(N)n1 [Cefotaxime],promoter activity interaction Z-score,[1]; [5],-0.284 ± 0.025
same,promoter activity interaction Z-score,[1]; [6],0.0868 ± 0.9
same,promoter activity interaction Z-score,[1]; [7],-0.103 ± 0.27
same,promoter activity interaction Z-score,[1]; [8],-0.098 ± 0.18
same,promoter activity interaction Z-score,[1]; [9],-0.0863 ± 0.2
same,promoter activity interaction Z-score,[1]; [10],-0.059 ± 0.93
same,promoter activity interaction Z-score,[1]; [11],0.00639 ± 0.18
same,promoter activity interaction Z-score,[1]; [12],0.118 ± 0.16
same,promoter activity interaction Z-score,[1]; [13],-0.23 ± 0.15
same,promoter activity interaction Z-score,[1]; [14],0.42 ± 0.9
same,promoter activity interaction Z-score,[1]; [15],-0.311 ± 0.072
same,promoter activity interaction Z-score,[1]; [16],-0.148 ± 0.096
same,promoter activity interaction Z-score,[1]; [17],-0.274 ± 0.025
same,promoter activity interaction Z-score,[1]; [18],-1.6 ± 0.042
same,promoter activity interaction Z-score,[1]; [19],-0.154 ± 0.33
same,promoter activity interaction Z-score,[1]; [20],0.212 ± 0.064
same,promoter activity interaction Z-score,[2]; [5],0.00627 ± 0.0068
same,promoter activity interaction Z-score,[2]; [6],-0.0578 ± 0.08
same,promoter activity interaction Z-score,[2]; [7],0.0368 ± 0.11
same,promoter activity interaction Z-score,[2]; [8],-0.0273 ± 0.11
same,promoter activity interaction Z-score,[2]; [9],-0.0766 ± 0.15
same,promoter activity interaction Z-score,[2]; [10],0.0449 ± 0.11
same,promoter activity interaction Z-score,[2]; [11],0.0295 ± 0.15
same,promoter activity interaction Z-score,[2]; [12],-0.18 ± 0.098
same,promoter activity interaction Z-score,[2]; [13],-0.0576 ± 0.36
same,promoter activity interaction Z-score,[2]; [14],-0.223 ± 0.19
same,promoter activity interaction Z-score,[2]; [15],0.0329 ± 0.18
same,promoter activity interaction Z-score,[2]; [16],-0.198 ± 0.15
same,promoter activity interaction Z-score,[2]; [17],-0.5 ± 0.52
same,promoter activity interaction Z-score,[2]; [18],-0.278 ± 0.011
same,promoter activity interaction Z-score,[2]; [19],-0.0107 ± 0.074
same,promoter activity interaction Z-score,[2]; [20],-0.133 ± 0.077
same,promoter activity interaction Z-score,[3]; [5],-0.111 ± 0.025
same,promoter activity interaction Z-score,[3]; [6],-0.439 ± 0.11
same,promoter activity interaction Z-score,[3]; [7],-0.492 ± 0.1
same,promoter activity interaction Z-score,[3]; [8],0.179 ± 0.43
same,promoter activity interaction Z-score,[3]; [9],0.0538 ± 0.32
same,promoter activity interaction Z-score,[3]; [10],0.191 ± 0.18
same,promoter activity interaction Z-score,[3]; [11],-0.287 ± 0.12
same,promoter activity interaction Z-score,[3]; [12],-0.23 ± 0.033
same,promoter activity interaction Z-score,[3]; [13],-0.24 ± 0.46
same,promoter activity interaction Z-score,[3]; [14],-0.537 ± 0.14
same,promoter activity interaction Z-score,[3]; [15],-0.409 ± 0.18
same,promoter activity interaction Z-score,[3]; [16],-0.158 ± 0.26
same,promoter activity interaction Z-score,[3]; [17],-0.753 ± 0.55
same,promoter activity interaction Z-score,[3]; [18],-2.18 ± 0.79
same,promoter activity interaction Z-score,[3]; [19],-0.598 ± 0.51
same,promoter activity interaction Z-score,[3]; [20],-2.53
same,promoter activity interaction Z-score,[4]; [5],-0.219 ± 0.23
same,promoter activity interaction Z-score,[4]; [6],-0.756 ± 0.2
same,promoter activity interaction Z-score,[4]; [7],-0.209 ± 0.28
same,promoter activity interaction Z-score,[4]; [8],-0.0836 ± 0.31
same,promoter activity interaction Z-score,[4]; [9],-0.0844 ± 0.072
same,promoter activity interaction Z-score,[4]; [10],0.0702 ± 0.056
same,promoter activity interaction Z-score,[4]; [11],0.0668 ± 0.073
same,promoter activity interaction Z-score,[4]; [12],-0.0496 ± 0.19
same,promoter activity interaction Z-score,[4]; [13],0.227 ± 0.29
same,promoter activity interaction Z-score,[4]; [14],-0.466 ± 0.095
same,promoter activity interaction Z-score,[4]; [15],0.0502 ± 0.2
same,promoter activity interaction Z-score,[4]; [16],-0.0174 ± 0.097
